Data on 15 molecules can be found in PubChem BioAssay (NCI).

Compounds without any hit were thinned out: in the full panel of roughly 83,000, 20% have a hit.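 The test compound was applied at a single concentration to cells in 96-well plates for 48 hours, and percent growth was recorded.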 Unmarked numbers belong to inactive results. The source made the active and inactive calls. The calls were made as follows: active = growth percent below 10; inactive = the rest. *1 amine or outer side, *2 acyl side, *3 side chain or, on linkers, in order; H or OH if unused. Where a SMILES comes first, the peptide text is derived from it. [ ]: non-standard residue; d: D form. The star is where a group is joined. X5 = CCC(=O)CC1CC(C)CC(C(=O)[*:2])N1[*:1]; X4 = CCCCCCCCC(C)C(=O)*; Aib = CC(C)(N)C(=O)O; X6 = CC(CN(C)CCO)N*

Test in all cases: NCI-60 one-dose screen, 48 h (100 = growth as untreated, 0 = no growth, -100 = all killed)
The test system of assay [1] is HCT-15 colon. Particulars: 10 µM unless noted.
In assay [2] the test system is HT29 colon. As to conditions: 10 µM unless noted.
The test system of assay [3] is SNB-75 CNS. Particulars: 10 µM unless noted.
For assay [4], the system named is SNB-19 CNS. Particulars: 10 µM unless noted.
Assay [5] deals with U251 CNS. As to conditions: 10 µM unless noted.
In assay [6] the test system is PC-3 prostate. As to conditions: 10 µM unless noted.
The subject of assay [7] is SK-MEL-5 melanoma. Particulars: 10 µM unless noted.
Assay [8] deals with UACC-62 melanoma. Particulars: 10 µM unless noted.
Assay [9] deals with LOX IMVI melanoma. As to conditions: 10 µM.
Assay [10] has as its system SK-MEL-28 melanoma. As to conditions: 10 µM unless noted.

Take `CCCCCCCCCCCC1N=C(N)N=C(N)N1c1cccc(Br)c1` (centres undefined): the growth was 71.5% in assay [1]; -81.8% (active) in [2]; -12.7% (active) in [3]; -93.6% (active) in [4]; -75.2% (active) in [5]; -55.2% (active) in assay [6]. Also, the growth in [7] was 19.3%; in assay [8] it was 37.9%; in assay [9], 9.55% (active); in assay [10], 70.4%.

For `O=C(CCl)N1c2ccccc2Sc2c1ccc1ccccc21`, the growth in assay [1] is 39%; in assay [2] it was 69.4%; in assay [3], 60.2%; in [4] it was 88.9%; in assay [5] it was 63.8%; in assay [6] it was 70.6%. Besides, the growth in [7] was 84.5%; in [8], 78%; in assay [10] it was 111%.

With `O=C1C=CC(=O)N1C1CCCCCCCCCCC1`, the growth in assay [1] is 88.6%; in assay [2] it was 45.2%; in [3], 79.4%; in assay [4] it was 97.1%; in assay [5], 91.6%; in assay [6], 86.9%. The growth in assay [7] is 92.9%; in assay [8], 88.8%; in assay [10], 91%.

For `Nc1ccc(C(=O)/C=C/c2ccccc2)cc1`, the growth is 87% in assay [1]; 96.5% in assay [2]; 104% in [3]; 91.3% in assay [4]; 91.8% in [5]; 74.1% in [6]. For the same molecule, the growth was 97% in assay [8], 84.9% in assay [9] and 113% in [10].

For `O=C(/C=C/c1ccccc1)c1ccccc1O`, the growth in assay [1] is 67.3%; in assay [2] it was 84.5%; in assay [3], 63.7%; in [4], 80.1%; in assay [5], 61.1%; in assay [6] it was 92.9%. Further, the growth in assay [7] is 94.9%; in [8] it was 85.8%; in [9] it was 34.9%; in [10], 93.9%.

For the molecule `CN1CCC(c2ccccc2)(c2ccccc2)C(=O)C1`, the growth in [1] is 70.2%; in assay [2], 81.7%; in [3], 58%; in assay [4] it was 90.7%; in assay [5] it was 91.3%; in assay [6], 85.7%. In addition, the figures for the growth in assay [7], in [8] and in assay [10] were 97.7%, 93.6% and 119%, respectively.

As to `CCCCCCCCC(C)C(=O)N1CCCC1C(=O)N1C(CC(=O)CC)CC(C)CC1C(=O)NC(C)C(=O)NC(C)(C)C(=O)NC(C)(C)C(=O)NC(C(=O)NC(C)C(=O)NC(C)(C)C(=O)NC(C)(C)C(=O)NC(C)CN(C)CCO)C(C)CC` (centres undefined) (X4-P[X5]A[Aib][Aib]IA[Aib][Aib]-X6; configuration not given here), the growth was -70.8% (active) in assay [1]; -84.2% (active) in assay [2]; -23.8% (active) in assay [3]; 1.03% (active) in assay [4]; -67.3% (active) in assay [5]; -7.35% (active) in assay [6]. The growth is -66.1% (active) in assay [8] and -69.5% (active) in assay [9].

In the case of `O=[N+]([O-])c1ccc(Oc2ccccc2Cl)c([N+](=O)[O-])c1`, the growth in [1] is 77%; in assay [2], 90.2%; in [3], 83.2%; in assay [4], 95.7%; in [5] it was 88.4%; in assay [6], 97.1%. In addition, the growth is 95.1% in assay [7], 44.2% in [9] and 103% in [10].

Consider `CCN(CC)c1ccc(/C=C\C(=O)c2ccc(NC(C)=O)cc2)cc1`, for which the growth in [1] is 45.6%; in [2], 39.5%; in assay [3], -0.746% (active); in assay [4] it was 61.5%; in assay [5], 41.9%; in assay [6], 71.9%. The growth was 97.4% in [7], 78.5% in assay [8], 74.1% in [9] and 82% in [10].

Turning to `COc1cc([C@@H]2c3cc4c(cc3[C@H](OC3OC5COC(c6ccccc6)OC5C(O)C3O)[C@H]3COC(=O)[C@H]23)OCO4)cc(OC)c1OC` (some centres undefined), the growth is 41.1% in [1]; 23.2% in assay [2]; 75.9% in assay [3]; 79.9% in assay [4]; 55.8% in assay [5]; 8.28% (active) in [6]. Also, the growth in assay [7] is -33.3% (active); in [8] it was 79.4%; in assay [9] it was 30.2%; in [10] it was 58.3%.

As for `CCCCOS(=O)(=O)c1ccccc1`, the growth in assay [1] was 102%; in assay [2], 104%; in assay [3], 85.9%; in assay [4], 103%; in assay [5] it was 104%; in assay [6] it was 101%. Further, the growth was 117% in [7], 97.1% in assay [9] and 126% in assay [10].

As for `CN(C)CCN(C)CC(C)(C)C(=O)/C=C/c1ccc(Cl)c(Cl)c1`, the growth is -86.4% [100 µM] (active) in assay [1]; -77.5% [100 µM] (active) in [2]; -99.3% [100 µM] (active) in assay [3]; -98.6% [100 µM] (active) in [4]; -95.1% [100 µM] (active) in assay [5]; -87.2% [100 µM] (active) in assay [6]. Besides, the growth in assay [7] is -99.3% [100 µM] (active); in assay [8] it was -95.6% [100 µM] (active); in [10] it was -98.6% [100 µM] (active).

As to `CCCCCCC1N=C(N)N=C(N)N1c1cccc(Cl)c1` (centres undefined), the growth in [1] is 84.2%; in assay [2], 17.9%; in assay [3], -0.752% (active); in [4], 26.9%; in [5] it was 33.6%; in [6], 29.3%. In addition, the growth in assay [7] was 28.3%; in assay [9] it was 17.1%; in assay [10], 40%.

As for `Cc1ccc(Nc2ccc(O)c3c2C(=O)c2c(O)ccc(Nc4ccc(C)cc4)c2C3=O)cc1`, the growth in assay [1] is 94.8%; in assay [2] it was 106%; in [3], 99.4%; in assay [4] it was 91.6%; in assay [5], 99.8%; in [6], 90.7%. In addition, the growth is 91.7% in assay [7], 105% in assay [8], 96.9% in [9] and 112% in assay [10].

Take `CCCCC(CCc1ccc([N+](=O)[O-])cc1)(C(C)=O)C(=O)OCC` (centres undefined): the growth is 94.7% in assay [1]; 94.2% in assay [2]; 85.1% in [3]; 108% in assay [4]; 95.3% in assay [5]; 81.2% in [6]. For the same molecule, the growth in assay [8] was 97.5%; in assay [9], 95.8%; in [10], 100%.
